The supplement of paper PMC10681739

Assays:
ETS1 [1] = molecular target: T1, ETS1 (UniProt P14921); test: ETS1 binding intensity (PBM fluorescence), ETS1 alone (arbitrary fluorescence units); higher = stronger binding; settings: ETS1 concentration 1 nM; RUNX1 concentration 0 nM
T1 sequence: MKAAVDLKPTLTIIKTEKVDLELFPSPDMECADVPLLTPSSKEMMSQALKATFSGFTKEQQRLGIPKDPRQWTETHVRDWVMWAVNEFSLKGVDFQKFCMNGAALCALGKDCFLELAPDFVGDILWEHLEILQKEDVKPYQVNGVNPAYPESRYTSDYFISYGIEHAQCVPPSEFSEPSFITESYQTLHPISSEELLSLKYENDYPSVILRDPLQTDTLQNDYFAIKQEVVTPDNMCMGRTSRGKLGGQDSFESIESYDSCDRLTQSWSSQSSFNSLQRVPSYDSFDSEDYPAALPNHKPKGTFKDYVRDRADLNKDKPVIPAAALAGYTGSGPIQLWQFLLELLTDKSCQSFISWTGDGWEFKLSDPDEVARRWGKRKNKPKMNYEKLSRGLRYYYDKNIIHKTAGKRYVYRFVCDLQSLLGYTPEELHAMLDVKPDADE

RUNX1 [2] = molecular target: RUNX1 (UniProt Q01196); test: RUNX1 binding intensity (PBM fluorescence), RUNX1 alone (arbitrary fluorescence units); higher = stronger binding; settings: RUNX1 concentration 2 nM; ETS1 concentration 0 nM
Sequence of RUNX1 (Q01196 whole entry): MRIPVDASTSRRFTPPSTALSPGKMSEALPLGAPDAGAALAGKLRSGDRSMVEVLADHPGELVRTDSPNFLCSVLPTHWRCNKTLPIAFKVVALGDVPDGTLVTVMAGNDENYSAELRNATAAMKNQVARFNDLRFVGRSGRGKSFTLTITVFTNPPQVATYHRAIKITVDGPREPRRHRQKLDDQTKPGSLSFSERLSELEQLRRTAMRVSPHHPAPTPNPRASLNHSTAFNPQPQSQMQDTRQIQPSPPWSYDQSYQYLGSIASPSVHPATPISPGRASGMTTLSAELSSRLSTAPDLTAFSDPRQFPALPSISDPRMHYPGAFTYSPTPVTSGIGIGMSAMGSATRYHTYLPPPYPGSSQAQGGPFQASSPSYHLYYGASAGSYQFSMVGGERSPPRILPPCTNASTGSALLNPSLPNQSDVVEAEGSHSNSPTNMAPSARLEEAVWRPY
Description: (§1)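 Cooperative gcPBM on 36-bp genomic probes with neighbouring ETS1 and RUNX1 sites. Recombinant human RUNX1 (2 nM) was incubated alone or with ETS1 (25 nM) and detected with anti-RUNX1 antibody plus Alexa488 secondary. Values are medians over 4 replicate spots; the RUNX1+ETS1 data were normalised to the RUNX1-only data. The probes sit in constant array flanks that are not printed.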

ETS1 [3] = molecular target: T1, ETS1; test: ETS1 binding intensity (PBM fluorescence) in presence of RUNX1, normalised to ETS1-only experiment (arbitrary fluorescence units); higher = stronger binding; settings: ETS1 concentration 1 nM; RUNX1 concentration 25 nM
RUNX1 [4] = molecular target: RUNX1 (UniProt Q01196); test: RUNX1 binding intensity (PBM fluorescence) in presence of ETS1, normalised to RUNX1-only experiment (arbitrary fluorescence units); higher = stronger binding; settings: RUNX1 concentration 2 nM; ETS1 concentration 25 nM
Description: as §1
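For RUNX1 binding intensity (PBM fluorescence) in presence of ETS1, normalised to RUNX1-only experiment in this document: Full-length recombinant human ETS1 or RUNX1 bound to double-stranded 36-bp genomic probes on microarrays, detected by protein-specific primary antibody and Alexa488 secondary, spot fluorescence as median of four replicate spots.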
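For RUNX1 binding intensity (PBM fluorescence), RUNX1 alone in this document: Full-length recombinant human RUNX1 bound to double-stranded 36-bp genomic probes on a high-density microarray, scored as Alexa488 fluorescence per spot via anti-RUNX1 antibody, median of four replicate spots.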

Sequence	ETS1 binding intensity (ETS1 [1])	RUNX1 binding intensity (RUNX1 [2])	ETS1 binding intensity (ETS1 [3])	RUNX1 binding intensity (RUNX1 [4])
GGCCAACGAGAGCGCTTCCGGCCGCAGCCACGGCGG	1950	735	3000	1420
ACAAGGAGGAAAAGGAAATGAACCACGAATAGCAAA	1220	817	1160	948
CCACCGTCCCCGGAAATAACCGCGCCTGCCTCTCAA	1940	1330	3290	2090
CTTCTTTCCAGAGGATGTGGCTTCAGCGGGAGAGCT	1250	817	1830	1030
TAGGCAGGCAGGATGTGCCTATAAGCCACATGAATG	1930	726	2240	962
TGCAATCAGGAAGCCTGCCCCTCTAGAACCACAAAA	540	882	1210	892
GTTGTCTTCTTCCTGAGTAAACCGCAGTGCAGAGAA	456	5250	1120	6380
ATCTTCCGTAGCAGTCAGGTGTTTTGTGGTTTGCAG	460	1490	1300	2670
CGGGCTGGGAGGAAGTGATGGCTGACCACAGAGGAG	1130	1000	4610	1570
GGCAACCTGAGCTTCCGTGTAAAACCACAGTGTGAC	372	1100	964	1290
AAACCCTGAGTAATCGGAAGTGGTTAGGAGTGAGAG	2190	816	6580	1310
AGCACTTCCGTTTGGGCAGGGCTGCGGGCCGGAGGG	911	746	831	2130
GTCCCCGACTTCCGCTCTCGGTTGGTGGTTGGCTTT	2370	894	3430	2590
GAGAAACAAACAGGATGTGGTCTCTGCCCTGGAGGA	7010	737	12000	2420
GAGGGGTGGGGGAGGAAGGCTGCGGTTTCTGCTGGG	390	8430	2180	11100
CACCGGAAAAGGCAAGCGCGGCCGCGCGGTTGGCGC	675	745	1090	1160
CTGTTTCCGAGTAAAGTAGGGTGTGTGGGTCACATG	456	872	395	929
ACTGAACAAACCGGATGTGGTTCCCACCTGCAATCT	25000	850	29500	11400
CAGCGGAAGAAAGACCTGCCACCTCCACCACAAAGA	440	1000	471	925
TGACAGACCCGGAAATAAGAGGAGACCACACACTTG	1900	894	2660	1410
ACTGCTTGATTTTCAGGAAGTGGTAAAGTGGCAGGT	3700	782	9050	957

Sequence	ETS1 binding intensity (ETS1 [1])	RUNX1 binding intensity (RUNX1 [2])	ETS1 binding intensity (ETS1 [3])	RUNX1 binding intensity (RUNX1 [4])
AGCTAGACTACAGGAGGAAACCACAGCCTAAACCAG	541	1250	1030	1410
CCTGCCGAGGAAGTCCCACGTCACTGCGGTTAGAGT	356	1670	2090	3000
GAGGGTTGCTGGGGGGAAGTGTGGTAAATCTTTTCC	458	938	475	930
ACAACCCGGAAGTTGGCGCAGCGCGGTTGCCAATGG	4350	671	4910	1300
CGAGGGAGCCGGAAAGATGGTGGTTACCAGATCTGC	608	766	992	926
TTGGCTTTGTGTTTCCGCGGTGTTGGTAGAGTCTCG	418	875	482	980
GAGCAGTGGTGGGAAATGTGGGGTTGGGGGTAAAGG	493	874	390	843
AGAAACATCCTGCCCAGCCACCTGACCACAAGGCAC	377	1280	1070	3130
CAACCTGCTATAAGGAAGTTAAACCGCAGCTCACCG	718	3670	5980	5610
GTGGGGAGAGGCAGGAAACCGCTGCCGCCGACGGGG	3550	807	4730	1030
TGGGCTTTGCAGGAAGCTGTGGTTCACCTACAGCCT	1160	692	2110	866
GGAGCATCCCGGAAGTCGTCACTGCGGCCGCTCCCG	6420	690	8070	1770
AGGCGCCGGAAAAACTACATCTCCCACAATCCTCGG	484	965	396	913
GCGAAAGGAACTTCCTTTGCATGCGGTCAGAGTGCT	477	892	2280	2490
GACATGCTCCGGAAGCTTGAGGTTTTAACGTTAAGG	2040	734	5030	1390
TCTTTGAGAAGCGGATGTGGTAAACTTGCCTCTGTT	5970	801	36600	10000
CCCTCCTCTTTCGTTTCCTAACCGCAAATTCCATCA	487	58200	1720	53700
TGGTGCCAAACATCCGCTAGCCACAGAAAAACCGAC	778	826	1170	1640
CAACACAGGATGTGCAGTATTATACCGCAAAGCACT	1710	1150	6950	2070
CCAGCCGGAAGCCCCGCCCCCTAGAGGCACCGCGGA	1010	1000	962	1270
CTACAAACGGCTTCCTCCTGCCTAACCACAACCTCA	455	3280	1130	5340

Sequence	ETS1 binding intensity (ETS1 [1])	RUNX1 binding intensity (RUNX1 [2])	ETS1 binding intensity (ETS1 [3])	RUNX1 binding intensity (RUNX1 [4])
GAGGAGATTTCCGGCCCCCATCCCCGCAGCGACCTT	1690	762	1990	1820
GAAATCCATCACGGATGTGGGCTTTTTGCTCTCATT	1490	760	1620	1010
GGCTGGGGCGGTATCCTGTGGTCTTACTCTGGTGAC	445	1520	437	2620
TTTTGCCCAACAGGATGTGGTTTCTAAAGCAGACGG	6620	1290	31600	18500
CTGCACTTCCGGTCAGGCGGTCGGGCTGCGGGGCCC	5690	739	6710	2680
ACTTCACTTCCCAACCTCCCCTGTGGTTAGGTGTGG	365	1040	548	1220
AACAAACCGGATGGGGTTCCCACCCGCAATCTTGTC	1700	830	4570	1970
AGTGGCAGTGCAGGAAGTGGTTTGTCTGGTACAATC	3750	788	6800	1590
CCATCCAGGAAGCTTATGGTGCGACCGCAGTGTGCC	508	908	1880	1160
TTTCTCTTCCTGTTTCCACCCTGACCACAGCCAGCT	476	2930	1350	5140
CCCAACCATTTCCGCCACACCTCCAACCCACTGCCG	647	2030	542	4660
TGGAGAGCACAGGAAGTGGCCCACAGCCCAGGCCAA	5790	766	6890	1280
CCTGACTTCCTCCTCCCCCTCCCGCCACAATTCCGC	1240	1620	1620	2880
CTAACCCTGCTTCCTCTTAGTGGTTTCCCCCAACCT	616	1620	793	3220
CGGGAACACCCACTTCCGCCACAGACCTGCTCAAAA	1400	1090	1380	3820
CCTGCCTTCCGTCTTCCAGGCAGAACCACAGAGAGG	432	1180	481	1230
CTGTCCGCTACATCCGGGACCTGCGGGACCGCCGAT	1770	823	2430	2300
GGCGGCACTAGGCTTCCGCCTCACCGCAGTGGGGTT	362	855	845	1430
AACCCACCGGATGGAAGCTGCCACTCAGCCGCAGGA	1100	836	1700	1030
TTGCTTTATCACTTCCTGTTTGAGGTTTATATCCAT	5630	1590	9450	3160
GAGACAGGAAATGTAGACTTGAGTCCTGTGGTAAAC	1910	739	6740	1260

Sequence	ETS1 binding intensity (ETS1 [1])	RUNX1 binding intensity (RUNX1 [2])	ETS1 binding intensity (ETS1 [3])	RUNX1 binding intensity (RUNX1 [4])
CCTGGTCCGGAAGCGCTGTCCCCGCCTCCCGCATAG	1950	822	2430	1430
CCGCTGACATCCGCTTGGCCTGCGGCTTCTTTCTGT	715	1080	1030	2740
CAGTGGCTAAGGATCCGGTGTTGCGGTGATACATGA	430	804	643	1280
TTTATCATGAATGCAGGATGTGGGCAAACTCATGAC	2860	814	5910	1140
GACCGAGAGGAAGCAGCAAGGATCCTGCGGTTCCAG	505	821	1990	875
GCCAGCGGGGCTTCCGGCCCCGCAGGCAGAAGTCGA	1460	646	1290	1260
GACGGGAGCACCGGAAGCGGTCTTTCCCCGAGCGGA	12900	736	12500	2370
AGCGCCGGAAGTGTGTCTGCGTAAAACTGCGGCTCG	3490	740	3720	1520
AGATCAACTTCCACATCCGGTGGTAACAGGGCCCTA	5380	835	5560	2970
CCCCACATCCGGGGGCCGGGGCCGGGCTGTGGGCTT	524	739	516	2140
TGAAGTTGGTGTTTTCCGGGGGCGGTTTTTCCATTG	504	897	451	969
TGTATAACATCCTCATGTTCTGTGGGTGAGTTGAGC	481	824	356	871
ACTACAACTTCCGACTTGCATCACTGCGGTGGCGCT	425	942	573	1830
TCCACATCCTGCTCCTCGGGTTTGCGGCGAGGACTC	593	809	1010	2660
GCTGCCACTTCCCTTGCTTATTTCATGTGGTTTGGA	552	1230	794	1980
CCGCTTCCTTAGAGGTTAAGTGGTGGTGGTTCAGTT	473	856	391	1230
CCTTGCTGCAGGATGCTCTAACCACAAGCCCAGGAG	528	2370	2720	5330
GGTCCGGAAACGATTCTGGACCTGCGGGTATATCCA	1050	776	1350	1070
AAGGCGGTACTTCCTCCAGCATTTGCCGCAAGTTAT	417	768	535	1250
CTCCGATTGAGAACAGGAAGCCACAGGCCAATACAA	2660	831	3260	931
